The results in this text go back to PubChem BioAssay.

Assay [1] in a line: inhibitors of PAX8-driven TPO luciferase reporter, dose response, RMG-I cells, cherry-pick (AID 687027;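 active means every replicate test run called active, with the signal dropping as expected and potency within twice the top valid dose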). (In a reporter assay the amount or activity of a reporter protein is the signal.)
The nature of assay [2]: non-specific cell cytotoxicity, dose response, cytotoxicity control for PAX8 inhibitor project, plate reader, dry powder samples (AID 743021).
Assay [3] can be described thus: cytotoxicity in PAX8-dependent RMG-1 cells, dose response, cell-based, cherry-pick (AID 687029;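 active means signal drop whose fitted half-maximal concentration is at most twice the top valid dose, in every test run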;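 further: cells exposed to compound for 96 hours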).
A short description of assay [4]: inhibitors of CMV-promoter luciferase reporter, dose response, counter-screen for Pax8 inhibitor project, cell-based, HEK293, luminescence, dry powder (AID 743020;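 active means signal-lowering compounds whose fitted half-maximal concentration is at or below twice the top tested dose in every run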;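 further: HEK293 cells stably expressing the CMV luciferase reporter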).
The nature of assay [5]: cytotoxicity in IOSE-T80 ovarian epithelial cells, dose response, selectivity assay for PAX8 inhibitor project, cell-based, cherry-pick (AID 687032;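 active means fitted half-maximal concentration for viability loss no higher than twice the top valid dose, in every repeat run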;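 further: cells exposed to compound for 96 h before reading; 0% = neutral control wells and -100% = 2 µM mitoxantrone kill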).
A short description of assay [6]: IGROV1 ovarian cancer cell cytotoxicity, dose response, PAX8 inhibitor project, plate reader, dry powder samples (AID 743043).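 Further: more negative means fewer viable cells or more cytotoxicity.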
A short description of assay [7]: NIH:OVCAR-3 ovarian cancer cell cytotoxicity, dose response, PAX8 inhibitor project, plate reader, dry powder samples (AID 743044). To be noted: max activity: at 35 µM, stronger effect = lower value unless noted.
A short description of assay [8]: IOSE-T80 ovarian epithelial cell cytotoxicity, dose response, cytotoxicity control for PAX8 inhibitor project, plate reader, dry powder samples (AID 743045).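 Further: 0% = neutral control median and -100% = positive control median; more negative values mean more cell killing.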
Assay [9] is described as follows: A2780 ovarian cancer cell cytotoxicity, dose response, cytotoxicity control, plate reader, dry powder samples (AID 743046).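 Further: 0% = neutral control wells and -100% = cytotoxic reference compound.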
The nature of assay [10]: cytotoxicity in OVCAR8 ovarian cancer cells, dose response, PAX8 project, cell-based, plate reader, dry powder samples (AID 743197).

Entries with a potency or affinity are not part of this list. Inconclusive results are not listed. Values without a mark were called inactive. Calls of active or inactive are those of the source. Unless noted, how the calls were made is not given here.

In the case of `COc1ccc(C(=O)NC(=S)NNC(=O)c2c(-c3ccccc3)noc2C)cc1`, the compound was classed as inactive in assay [1] and in assay [2].
Turning to `CCC1CCCCN1S(=O)(=O)c1ccc(NC(=O)c2nc(S(C)(=O)=O)ncc2Cl)cc1` (stereo unspecified), the compound was called inactive in assay [3].
Turning to `O=C(CCC(=O)c1ccccc1)NCCc1c[nH]c2ccccc12`, the result in assay [1], in assay [4] and in [2] was inactive.
In the case of `N#Cc1nccnc1S(=O)(=O)c1cccs1`, the result in assay [3] was inactive.
`CCOc1ccc2nc(N/C(N)=N/C(=S)Nc3ccc(C)c(C)c3)nc(C)c2c1`: the call in [1], in [4] and in assay [2] was inactive.
`COc1ccc2c(COC(=O)CNC(=O)C34CC5CC(CC(C5)C3)C4)cc(=O)oc2c1`: the compound was called inactive in assay [1] and in assay [2].
For `COc1ccc(NC(=O)N2CCCCN3[C@@H](CO)[C@@H](c4ccc(C#Cc5ccccc5)cc4)[C@@H]3C2)cc1`, the result in assay [3] was inactive.
Turning to `CCN1CCN(Cc2ccc(NC(=O)c3ccc(C)c(NC(=O)c4c[nH]c5cc(C(F)(F)F)ccc5c4=O)c3)cc2C(F)(F)F)CC1`, the result in assay [3] was inactive.
For the compound `CCOc1ccc(-n2c(=S)sc3c(=O)[nH]c(SCC(=O)NCC4CCCO4)nc32)cc1` (stereo unspecified), the outcome in assay [1], in [4] and in assay [2] was inactive.
Consider `Cc1cc(CN(C)C(=O)c2cc(COc3ccc4ncccc4c3)on2)on1`, for which the outcome in [1], in assay [4] and in [2] was inactive.
As to `Cc1nn(-c2ccccc2)c(Cl)c1CN(C(=O)CCl)c1cccc2ccccc12`, the result in assay [3] was inactive.
As to `CN(C[C@H]1N[C@@H](CO)[C@@H]1c1ccc(C2=CCCC2)cc1)C(=O)c1cccc(F)c1`, the call in [3] was inactive.
In the case of `CNC[C@H]1Oc2ccc(NC(=O)NC(C)C)cc2CC(=O)N([C@@H](C)CO)C[C@@H]1C`, the compound was classed as inactive in assay [1], in assay [5], in assay [4], in [2], in assay [6] and in [8]. For the same compound, the result in assay [9] and in assay [10] was inactive. Further, in [7], the max activity is 12.2% [at 2.1 µM, stronger effect = lower value].
For `C[C@@H]1CN([C@@H](C)CO)S(=O)(=O)c2ccc(C#Cc3ccncc3)cc2O[C@@H]1CN(C)C(=O)C1CCCCC1`, the outcome in [1], in assay [5], in assay [4], in [2], in assay [6] and in assay [8] was inactive. The compound was classed as inactive in assay [9] and in assay [10]. In addition, in assay [7], the max activity was -17.5% [at 1 µM, stronger effect = lower value].
`Cc1cc(Nc2ccc3c(c2)OCCO3)c2ccccc2n1`: the compound was called inactive in [1] and in [2].
Turning to `COC(=O)C1C=CC(OC2OC(COC(C)=O)C(OC(C)=O)C(OC(C)=O)C2OC(C)=O)n2c(=O)n(-c3ccccc3)c(=O)n21` (stereo unspecified), the result in assay [3] was inactive.
On to `O=C(CCCCCCC(=O)Nc1ccccc1)NO`, for which, in assay [3], the call was inactive.
Still for that read-out and setting: the same measure for `CN=c1scc(-c2ccccc2F)n1/N=C/c1ccc[nH]1`: “inactive”.
In the case of `COc1cc(OC)cc(C(=O)NCC(=O)OCC(=O)c2cc(C)n(Cc3ccco3)c2C)c1`, the call in assay [1], in assay [4] and in [2] was inactive.
As to `Cc1nnc(N/N=C/c2cc(C)n(-c3ccc(F)cc3)c2C)n1N`, the compound was called inactive in assay [1], in [4] and in assay [2].
With `CCSc1cc(N2CCOCC2)nc(-c2ccc(Cl)cc2)n1`, the result in assay [1], in [4] and in assay [2] was inactive.
For the compound `CCCCn1c(O)c(N=NC(=O)Cn2c(C(F)(F)F)nc3ccccc32)c2ccccc21`, the compound was classed as inactive in assay [1], in [4] and in [2].
Regarding `NC(N)=NN=C(c1ccc(F)cc1)c1ccc(C(F)(F)F)cc1`, the result in assay [3] was inactive.
Turning to `CNC[C@@H]1Oc2ccc(NC(=O)NC(C)C)cc2CC(=O)N([C@@H](C)CO)C[C@@H]1C`, the compound was classed as inactive in assay [1], in assay [4], in assay [2], in assay [6], in [8] and in [9]. Further, in [10], the compound was classed as inactive. Moreover, in assay [7], the max activity was 22.5% [at 0.5 µM, stronger effect = lower value].
On to `COc1ccccc1CNC(=O)c1ccc2nc3[nH]c4ccccc4c3nc2c1`, for which the compound was called inactive in [1], in [5] and in assay [2].
`O=c1c2ccccc2cnn1-c1nc2ccccc2[nH]1`: the compound was classed as inactive in assay [3] and in [5].
In the case of `Cc1ccc(-n2nc(C)c(NC(=O)CCl)c2C)cc1C`, the compound was called inactive in assay [3] and in [5].
For `OCC1OC(n2cnc3c(NCc4ccco4)ncnc32)C(O)C1O` (stereo unspecified), the compound was called inactive in [3] and in [5].
Regarding `COc1ccc(C2C(O)C(c3c[nH]c4ccccc34)=NN2C(=O)CCl)cc1` (stereo unspecified), the call in [3] and in [5] was inactive.
With `C=CCOc1ccccc1CN(C(=O)CCl)c1ccc2c(c1)OCO2`, the compound was called inactive in assay [3] and in assay [5].
As to `COc1ccc(C(C(=O)NC2CCCCC2)N(C(=O)CCl)c2ccc(C)cc2)cc1` (stereo unspecified), the result in [3], in assay [5] and in assay [4] was inactive.
For the compound `COc1ccc(C#Cc2ccc([C@H]3[C@@H](CO)N4CCCCN(C(=O)Nc5cccc(F)c5)C[C@H]34)cc2)cc1`, the outcome in assay [3] and in assay [5] was inactive.
Turning to `Brc1ccc2nc(-c3ccc(CN4CCC(c5nc6ccccc6[nH]5)CC4)cc3)c(-c3ccccc3)nc2c1`, the result in assay [3] and in [5] was inactive.
